# Reference: PubChem BioAssay (NCATS)
# Records with an inconclusive call do not appear. A call without a number means that no potency is given here. Active and inactive are the calls of the source. Unless noted, calls come from the whole dose curve; as a rule, active = well fitted curve in the direction sought with a large enough effect; inconclusive = small, poorly fitted or top-dose-only effect, or another doubt; inactive = no such curve, though single readings can be large; an effect the other way counts as inactive or inconclusive.
# Assays:
# [1] = target: Luciferin 4-monooxygenase (Photinus pyralis) (UniProt P08659); assay: Biochemical firefly luciferase enzyme assay for NPC (AID 624030);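 note: purified P. pyralis luciferase at 10 nM with luciferin and ATP substrate; series mostly up to about 59 µM; nearly all actives have a fitted effect of over 70% in size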
# Chain of Luciferin 4-monooxygenase (Photinus pyralis) (P08659 whole entry, looked up): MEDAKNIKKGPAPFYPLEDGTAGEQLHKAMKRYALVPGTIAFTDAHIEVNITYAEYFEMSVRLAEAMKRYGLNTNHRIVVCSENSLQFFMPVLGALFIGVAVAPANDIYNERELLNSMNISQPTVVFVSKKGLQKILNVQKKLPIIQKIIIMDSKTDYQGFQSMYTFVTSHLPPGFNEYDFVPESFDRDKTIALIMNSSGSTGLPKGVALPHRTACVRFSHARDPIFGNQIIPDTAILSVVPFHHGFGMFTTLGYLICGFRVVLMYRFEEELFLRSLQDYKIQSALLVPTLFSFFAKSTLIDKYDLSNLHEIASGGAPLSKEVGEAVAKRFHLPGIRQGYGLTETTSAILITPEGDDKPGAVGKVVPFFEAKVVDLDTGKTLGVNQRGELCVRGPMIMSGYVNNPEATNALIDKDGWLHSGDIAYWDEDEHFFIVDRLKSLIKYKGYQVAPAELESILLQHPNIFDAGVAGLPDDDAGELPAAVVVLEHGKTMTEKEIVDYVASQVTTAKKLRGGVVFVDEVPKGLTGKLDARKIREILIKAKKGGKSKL
# How it was run: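 Purified P. pyralis luciferase at 10 nM in 50 mM Tris Acetate (final), luminescence read within 5 minutes of enzyme addition to compounds. Activity normalised to PTC124 versus DMSO; concentration-response curves classed by r2, magnitude and activity.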
# [2] = S16 Schwann cell viability assay (CellTiter-Glo assay) (AID 624031); note: nearly all actives have a fitted effect of over 70% in size; note: potency is the fitted concentration of half-maximal effect
# How it was run: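 Untransfected S16 rat Schwann cells; compound 24 h, 37 °C/5% CO2; CellTiter-Glo ATP luminescence. % activity vs no-cell wells and DMSO controls (0%); concentration-effect curves classed by r2, response magnitude, activity.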
# [3] = S16 Schwann cell PMP22 intronic element firefly luciferase assay (AID 624032); note: series mostly up to about 58 µM; nearly all actives have a fitted effect of over 30% in size
# How it was run: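 Rat S16 Schwann cells stably carrying firefly luciferase driven by a PMP22 intronic element, in 10% FBS, treated 24 h at 37 C. ONE-Glo luminescence normalized to PTC124 control and DMSO (0%); curves classed by r2, magnitude and activity.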
# [4] = S16 Schwann cell PMP22 intronic element beta-lactamase assay (AID 624044; calls by dose curve; note: nearly all actives have a fitted effect of over 15% in size)
# How it was run: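 Rat S16 Schwann cells with beta-Lac driven by a PMP22 intronic element, compound-treated 24 h at 37 °C. LiveBLAzer FRET B/G read: 460 nm normalized to potassium clavulanate vs DMSO; 535 nm FRET as viability; concentration-effect curves classified.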
Structure (SMILES),Potency [1],Potency [2],Potency [3],Potency [4]
COC(=O)Nc1nc2ccc(S(=O)c3ccccc3)cc2[nH]1 (stereo not drawn),inactive,–,–,–
CNC1CCCN(c2c(F)cc3c(=O)c(C(=O)O)cn(C4CC4)c3c2OC)C1 (stereo not drawn),inactive,inactive,inactive,inactive
CCCc1cc(C(N)=S)ccn1,inactive,inactive,inactive,–
CN1CCCC(n2nc(Cc3ccc(Cl)cc3)c3ccccc3c2=O)CC1 (stereo not drawn),inactive,–,–,inactive
CNCC[C@H](Oc1cccc2ccccc12)c1cccs1,inactive,16.1 µM (active),–,inactive
